In PubChem BioAssay (NCATS):
Records with an inconclusive call do not appear. Values without a mark were called inactive. Calls of active or inactive are those of the source. Calls follow the shape of the dose curve; as a rule, active = well fitted cell-killing curve with a large enough effect; inconclusive = small, poorly fitted or top-dose-only effect, or effect the other way; inactive = flat fitted curve, though single readings scatter.

test system: CAOV3; assay: Primary qHTS to identify gynecologic anti-cancer compounds using libraries of approved drugs and bioactive compounds (AID 1345084); conditions: Gynecologic cancer cell panel viability, ATPlite luminescence, 48 h; series mostly up to 57.5 µM; activity change, negative = cytotoxicity: at the top concentration; also: nearly all actives have a fitted effect of over 55% in size
Description: National Center for Advancing Translational Sciences [NCATS] Assay Overview: Chemotherapeutic drug responses vary from cancer to cancer and from patient to patient. These variations could be caused by a number of factors including patient genomic background, tumor mutations, tumor heterogeneity, and aspects of drug treatment. Chemotherapeutic drug resistance is also a common issue and can lead to ineffective treatment and patient death. Here we have profiled the cell killing effects of thousands of compounds to characterize the responses in three gynecological cancers, identify cancer-selective compounds, and understand the diversity of responses to these compounds from pan-cancer suppressors to single cell line selective compounds. In this assay, we screened a 7,914 compound drug library that included approved drug and bioactive compounds in six ovarian, three cervical, and […] placental cancer cell lines using the ATPlite assay for cell viability. […] The cervical cancer cell lines included HeLa, Ca Ski, and C-33 A. The placental cancer cell lines included JEG-3. HEK 293T cells were used as the control cell line to determine the selectivity index. ATPlite is a luminescence based assay reliant on the conversion of a luciferase substrate to light in the presence of ATP. As a cytotoxic compound will suppress growth and decrease the number of cells, the concentration of ATP will decrease, and less light signal will be detected in the well.
Assay Protocol Summary: 1,000 cells in 4 uL of media were dispensed into white, solid bottom 1536-well plates using a Multidrop Combi (Thermo Scientific). The Assay plates were incubated for 16 hours at 37 C with 5% CO2 in assay plates, followed by the addition of 23 nL of DMSO or drug dissolved in DMSO. Each compound was assayed in five concentrations (0.092, 0.46, 2.3, 11.5, and 57.5 uM), using the automated Wako 1536 Pin Tool workstation and incubated at 37 C with 5% CO2 48 hours. 4 uL of ATPlite, the ATP monitoring reagent, was then added to the each well of the assay plates using the Multidrop Combi reagent dispenser followed by incubation for 15 minutes at room temperature. The resulting luminescence was measured using the ViewLux plate reader.
% is scaled to controls: 0 for no effect and ±100 for the full control effect.

Compound	activity change, negative = cytotoxicity	outcome
CN1C(=O)COc2c(C(=O)NC3CN4CCC3CC4)cc(Cl)cc21 (stereo not given)	-4.11%	
CN(C)CCc1c[nH]c2cccc(OP(=O)(O)O)c12	-3.65% [at 116 µM]	
CC(NC(C)(C)C)C(=O)c1cccc(Cl)c1 (stereo not given)		inactive
COc1cccc([C@@]2(O)CCCC[C@@H]2CN(C)C)c1	4.39%	
CC(Cc1ccccc1)N(C)Cc1ccco1 (stereo not given)	12.4%	
C[C@]12CC[C@@H]3c4ccc(OC(=O)N(CCCl)CCCl)cc4CC[C@H]3[C@@H]1CC[C@@H]2OP(=O)(O)O	-6.73%	
C[C@]12Cc3cn[nH]c3C[C@@H]1CC[C@@H]1[C@@H]2CC[C@@]2(C)[C@H]1CC[C@]2(C)O	10.1%	
CCCN(CCC)C(=O)Cc1c(-c2ccc(Cl)cc2)nc2ccc(Cl)cn12	-27.8%	
CC(C)c1c(CN(C)C(C)Cc2ccccc2)n(C)n(-c2ccccc2)c1=O (stereo not given)	-2.06%	
Nc1ccccc1C(=O)O	-2.89%	
O=C1OC(CCN2CCCCC2)OC1(c1ccccc1)c1ccccc1 (stereo not given)	4.76%	
CC(C)c1cccc(C(C)C)c1O	-12.6%	
NC(=O)c1cc([N+](=O)[O-])cc([N+](=O)[O-])c1	-6.53%	
c1ccc2c(c1)sc1ccccc12	17%	
COP(=S)(OC)Oc1ccc(S(=O)(=O)N(C)C)cc1	3.08%	
C[C@H]1[C@@H]2Cc3ccc(O)cc3[C@@]1(C)CCN2C	6.63% [at 288 µM]	
O=C1CN=C(c2ccccc2)c2cc([N+](=O)[O-])ccc2N1	-9.53%	
CCCCC/C=C\C/C=C\C/C=C\C/C=C\CCCC(=O)NCC(=O)O	2.14%	
CCC1(c2ccccc2)C(=O)N(COC)C(=O)N(COC)C1=O	0%	
CCN[C@@H](C)Cc1cccc(C(F)(F)F)c1	2.18%	

Compound	activity change, negative = cytotoxicity	outcome
COc1cc(CCN)cc(OC)c1OC	7.83% [at 116 µM]	
C[C@]12CC[C@H]3[C@@H](CCC4=CC(=O)CC[C@@H]43)[C@@H]1CC[C@@H]2OC(=O)CCc1ccco1	3.19%	
COP(=S)(OC)Oc1ccc(SC)c(C)c1	0.228%	
CCC1(c2ccc(N)cc2)CCC(=O)NC1=O (stereo not given)	1.47%	
O=C(N/N=C/c1ccc([N+](=O)[O-])o1)c1cc([N+](=O)[O-])cc([N+](=O)[O-])c1O	1.21%	
O=c1oc2ccccc2c(O)c1Cc1c(O)c2ccccc2oc1=O	-17.2%	
CC(C)(C)c1ccc(O)cc1	17.3%	
C#CC(O)(C=CCl)CC (stereo not given)	15.2%	
O=C1OC(c2ccc(O)c(S(=O)(=O)O)c2)(c2ccc(O)c(S(=O)(=O)O)c2)c2c(Br)c(Br)c(Br)c(Br)c21	8.3%	
CN1CC[C@]23c4c5ccc(O)c4O[C@H]2[C@@H](O)C=C[C@H]3[C@H]1C5	13.7% [at 116 µM]	
O=C(O)c1ccc(=O)[nH]c1	2.06%	
CCC(C)C(C)(COC(N)=O)COC(N)=O (stereo not given)	9.56%	
O=C1c2ccccc2C(=O)c2ccccc21	4.75% [at 25.3 µM]	
CC(C)NC(C)C	6.78%	
CCCCCCC(=O)CCCCCC/C=C/C[C@@H](O)[C@H](O)[C@@](N)(CO)C(=O)O	0% [at 25.3 µM]	
COc1ccc2c3c1O[C@H]1[C@H](O)CC[C@H]4[C@@H](C2)N(C)CC[C@@]341	26.3% [at 116 µM]	
Oc1ccc(Cl)cc1	-33.7%	
CCC(C)(C)c1ccc(O)cc1	8.39%	
O=C(O)CCCc1ccc(N(CCCl)CCCl)cc1	6.94%	
C=CCN1C[C@H](C)N([C@H](c2ccc(C(=O)N(CC)CC)cc2)c2cccc(OC)c2)C[C@H]1C		inactive
